{"source": "the supplement of paper PMC12282887", "assay_in_all_cases": "promoter activity interaction Z-score (Lux/OD deviation from empty-vector control); higher = stronger promoter induction by the compound", "key": {"[1]": {"tested_on": "E. coli BW25113 acrABp lux reporter", "outline": "(§1)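 E. coli BW25113, as wild type or one of three single-gene deletion strains, carried low-copy luxCDABE promoter reporters and grew in 40 µl LB Lennox in 384-well plates at 37°C, with OD600 and luminescence read every 30 min for 12 h. Each compound was run at four 1:2 dilutions in biological duplicates, integration spanned 0–8 h for wild type and 1–9 h for deletion strains, and wells under 10% of the median growth value were dropped. The score is the Z-transformed residual of growth-normalised luminescence fitted against a control.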"}, "[2]": {"tested_on": "E. coli BW25113 micFp lux reporter", "outline": "as §1"}, "[3]": {"tested_on": "E. coli BW25113 ompFp lux reporter", "outline": "as §1"}, "[4]": {"tested_on": "E. coli BW25113 robp lux reporter", "outline": "as §1"}, "[5]": {"tested_on": "E. coli BW25113 soxSp lux reporter", "outline": "as §1"}, "[6]": {"tested_on": "E. coli BW25113 tolCp lux reporter", "outline": "as §1"}, "[7]": {"conditions": "1 µg/ml, genetic background: wild type"}, "[8]": {"conditions": "1 µg/ml, genetic background: ΔmarA"}, "[9]": {"conditions": "1 µg/ml, genetic background: Δrob"}, "[10]": {"conditions": "1 µg/ml, genetic background: ΔsoxS"}, "[11]": {"conditions": "2.1 µg/ml, genetic background: wild type"}, "[12]": {"conditions": "2.1 µg/ml, genetic background: ΔmarA"}, "[13]": {"conditions": "2.1 µg/ml, genetic background: Δrob"}, "[14]": {"conditions": "2.1 µg/ml, genetic background: ΔsoxS"}, "[15]": {"conditions": "4.1 µg/ml, genetic background: wild type"}, "[16]": {"conditions": "4.1 µg/ml, genetic background: ΔmarA"}, "[17]": {"conditions": "4.1 µg/ml, genetic background: Δrob"}, "[18]": {"conditions": "4.1 µg/ml, genetic background: ΔsoxS"}, "[19]": {"conditions": "8.2 µg/ml, genetic background: wild type"}}, "note": "± gives the standard deviation of the averaged measurements."}
{"smiles": "CO[C@H]1/C=C/O[C@@]2(C)Oc3c(C)c(O)c4c(O)c(c(/C=N/N5CCN(C)CC5)c(O)c4c3C2=O)NC(=O)/C(C)=C\\C=C\\[C@H](C)[C@H](O)[C@@H](C)[C@@H](O)[C@@H](C)[C@H](OC(C)=O)[C@@H]1C", "note": "[Rifampicin]", "values": [{"measurement": "promoter activity interaction Z-score", "setting": "[1]; [7]", "result": "-0.791 ± 0.2"}, {"measurement": "promoter activity interaction Z-score", "setting": "[1]; [8]", "result": "-0.655 ± 0.13"}, {"measurement": "promoter activity interaction Z-score", "setting": "[1]; [9]", "result": "-0.627 ± 0.021"}, {"measurement": "promoter activity interaction Z-score", "setting": "[1]; [10]", "result": "-0.932 ± 0.2"}, {"measurement": "promoter activity interaction Z-score", "setting": "[1]; [11]", "result": "-0.695 ± 0.1"}, {"measurement": "promoter activity interaction Z-score", "setting": "[1]; [12]", "result": "-0.516 ± 0.29"}, {"measurement": "promoter activity interaction Z-score", "setting": "[1]; [13]", "result": "-0.838 ± 0.088"}, {"measurement": "promoter activity interaction Z-score", "setting": "[1]; [14]", "result": "-0.731 ± 0.3"}, {"measurement": "promoter activity interaction Z-score", "setting": "[1]; [15]", "result": "-0.811 ± 0.28"}, {"measurement": "promoter activity interaction Z-score", "setting": "[1]; [16]", "result": "-0.168 ± 0.19"}, {"measurement": "promoter activity interaction Z-score", "setting": "[1]; [17]", "result": "-1.06 ± 0.08"}, {"measurement": "promoter activity interaction Z-score", "setting": "[1]; [18]", "result": "-1.31 ± 0.3"}, {"measurement": "promoter activity interaction Z-score", "setting": "[2]; [7]", "result": "-0.224 ± 0.14"}, {"measurement": "promoter activity interaction Z-score", "setting": "[2]; [8]", "result": "-0.444 ± 0.16"}, {"measurement": "promoter activity interaction Z-score", "setting": "[2]; [9]", "result": "-0.287 ± 0.055"}, {"measurement": "promoter activity interaction Z-score", "setting": "[2]; [10]", "result": "-0.476 ± 0.024"}, {"measurement": "promoter activity interaction Z-score", "setting": "[2]; [11]", "result": "-0.39 ± 0.23"}, {"measurement": "promoter activity interaction Z-score", "setting": "[2]; [12]", "result": "-0.505 ± 0.12"}, {"measurement": "promoter activity interaction Z-score", "setting": "[2]; [13]", "result": "-0.336 ± 0.076"}, {"measurement": "promoter activity interaction Z-score", "setting": "[2]; [14]", "result": "-0.31 ± 0.041"}, {"measurement": "promoter activity interaction Z-score", "setting": "[2]; [15]", "result": "-0.432 ± 0.21"}, {"measurement": "promoter activity interaction Z-score", "setting": "[2]; [16]", "result": "-0.471 ± 0.047"}, {"measurement": "promoter activity interaction Z-score", "setting": "[2]; [17]", "result": "-0.229 ± 0.029"}, {"measurement": "promoter activity interaction Z-score", "setting": "[2]; [18]", "result": "-0.507 ± 0.018"}, {"measurement": "promoter activity interaction Z-score", "setting": "[2]; [19]", "result": "-0.505 ± 0.31"}, {"measurement": "promoter activity interaction Z-score", "setting": "[3]; [7]", "result": "-0.966 ± 0.35"}, {"measurement": "promoter activity interaction Z-score", "setting": "[3]; [8]", "result": "-1.53 ± 0.33"}, {"measurement": "promoter activity interaction Z-score", "setting": "[3]; [9]", "result": "-1.43 ± 0.2"}, {"measurement": "promoter activity interaction Z-score", "setting": "[3]; [10]", "result": "-1.07 ± 0.04"}, {"measurement": "promoter activity interaction Z-score", "setting": "[3]; [11]", "result": "-1.06 ± 0.5"}, {"measurement": "promoter activity interaction Z-score", "setting": "[3]; [12]", "result": "-2.11 ± 0.12"}, {"measurement": "promoter activity interaction Z-score", "setting": "[3]; [13]", "result": "-1.62 ± 0.39"}, {"measurement": "promoter activity interaction Z-score", "setting": "[3]; [14]", "result": "-0.784 ± 0.23"}, {"measurement": "promoter activity interaction Z-score", "setting": "[3]; [15]", "result": "-2.01 ± 0.86"}, {"measurement": "promoter activity interaction Z-score", "setting": "[3]; [16]", "result": "-2.895 ± 0.0098"}, {"measurement": "promoter activity interaction Z-score", "setting": "[3]; [17]", "result": "-2.58 ± 0.26"}, {"measurement": "promoter activity interaction Z-score", "setting": "[3]; [18]", "result": "-1.59 ± 0.43"}, {"measurement": "promoter activity interaction Z-score", "setting": "[4]; [7]", "result": "-0.184 ± 0.35"}, {"measurement": "promoter activity interaction Z-score", "setting": "[4]; [8]", "result": "-0.802 ± 0.3"}, {"measurement": "promoter activity interaction Z-score", "setting": "[4]; [9]", "result": "-0.501 ± 0.085"}, {"measurement": "promoter activity interaction Z-score", "setting": "[4]; [10]", "result": "-0.537 ± 0.55"}, {"measurement": "promoter activity interaction Z-score", "setting": "[4]; [11]", "result": "0.236 ± 0.31"}, {"measurement": "promoter activity interaction Z-score", "setting": "[4]; [12]", "result": "-0.639 ± 0.41"}, {"measurement": "promoter activity interaction Z-score", "setting": "[4]; [13]", "result": "-0.575 ± 0.22"}, {"measurement": "promoter activity interaction Z-score", "setting": "[4]; [14]", "result": "-0.311 ± 0.2"}, {"measurement": "promoter activity interaction Z-score", "setting": "[4]; [15]", "result": "-0.918 ± 0.011"}, {"measurement": "promoter activity interaction Z-score", "setting": "[4]; [16]", "result": "-0.833 ± 0.44"}, {"measurement": "promoter activity interaction Z-score", "setting": "[4]; [17]", "result": "-0.434 ± 0.68"}, {"measurement": "promoter activity interaction Z-score", "setting": "[4]; [18]", "result": "-1.71 ± 0.29"}, {"measurement": "promoter activity interaction Z-score", "setting": "[5]; [7]", "result": "-0.47 ± 0.0069"}, {"measurement": "promoter activity interaction Z-score", "setting": "[5]; [8]", "result": "-0.3407 ± 0.0028"}, {"measurement": "promoter activity interaction Z-score", "setting": "[5]; [9]", "result": "-0.44 ± 0.088"}, {"measurement": "promoter activity interaction Z-score", "setting": "[5]; [10]", "result": "-1.04 ± 0.46"}, {"measurement": "promoter activity interaction Z-score", "setting": "[5]; [11]", "result": "-0.551 ± 0.01"}, {"measurement": "promoter activity interaction Z-score", "setting": "[5]; [12]", "result": "-0.657 ± 0.0084"}, {"measurement": "promoter activity interaction Z-score", "setting": "[5]; [13]", "result": "-0.53 ± 0.048"}, {"measurement": "promoter activity interaction Z-score", "setting": "[5]; [14]", "result": "-1.11 ± 0.17"}, {"measurement": "promoter activity interaction Z-score", "setting": "[5]; [15]", "result": "-0.866 ± 0.076"}, {"measurement": "promoter activity interaction Z-score", "setting": "[5]; [16]", "result": "-0.906 ± 0.027"}, {"measurement": "promoter activity interaction Z-score", "setting": "[5]; [17]", "result": "-0.982 ± 0.24"}, {"measurement": "promoter activity interaction Z-score", "setting": "[5]; [18]", "result": "-1.51 ± 0.17"}, {"measurement": "promoter activity interaction Z-score", "setting": "[5]; [19]", "result": "-0.811 ± 0.051"}, {"measurement": "promoter activity interaction Z-score", "setting": "[6]; [7]", "result": "-0.736 ± 0.25"}, {"measurement": "promoter activity interaction Z-score", "setting": "[6]; [8]", "result": "-0.931 ± 0.48"}, {"measurement": "promoter activity interaction Z-score", "setting": "[6]; [9]", "result": "-0.816 ± 0.4"}, {"measurement": "promoter activity interaction Z-score", "setting": "[6]; [10]", "result": "-1.26 ± 0.3"}, {"measurement": "promoter activity interaction Z-score", "setting": "[6]; [11]", "result": "-0.703 ± 0.32"}, {"measurement": "promoter activity interaction Z-score", "setting": "[6]; [12]", "result": "-1.19 ± 0.18"}, {"measurement": "promoter activity interaction Z-score", "setting": "[6]; [13]", "result": "-0.827 ± 0.14"}, {"measurement": "promoter activity interaction Z-score", "setting": "[6]; [14]", "result": "-0.674 ± 0.63"}, {"measurement": "promoter activity interaction Z-score", "setting": "[6]; [15]", "result": "-0.555 ± 0.72"}, {"measurement": "promoter activity interaction Z-score", "setting": "[6]; [16]", "result": "-0.65 ± 0.61"}, {"measurement": "promoter activity interaction Z-score", "setting": "[6]; [17]", "result": "-1.152 ± 0.0016"}, {"measurement": "promoter activity interaction Z-score", "setting": "[6]; [18]", "result": "-0.717 ± 0.57"}, {"measurement": "promoter activity interaction Z-score", "setting": "[6]; [19]", "result": "0.0561 ± 0.59"}]}
